Tg IFNy HTS = blocks Toxoplasma gondii growth in the presence of IFN-gamma; actives 3.8% (n = 69,000); Toxoplasma gondii growth in IFN-gamma-treated host cells; active compounds read low; activity change, negative = inhibition, % (concentration not given with the values); AID 1259416; in the data active = activity change below about -70%, passing the limit was not always enough;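 note: host cells are HeLa cells infected with Toxoplasma gondii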
Numbers stand for hits; i = inactive; ! = not active in a repeat. The entries come from a sample that favours hits as a whole.

SMILES	Tg IFNy HTS
CCN1CCC2(CC1)OC(=O)C(C)=C2C(=O)NCCc1ccc(Cl)cc1	i
O=C(O)C(Cc1ccc(F)cc1)c1ccccc1 (stereo not drawn)	i
O=C(NCc1ccncc1)C1CNCCN1C(=O)C1CCCCCC1 (stereo not drawn)	i
COc1ccc(CN2CCC3(CC2)CC3C(=O)NCc2ccccc2C(F)(F)F)cc1C (stereo not drawn)	i
CCN(CCn1cccn1)C(=O)C1COc2ccccc2O1 (stereo not drawn)	i
CCOC(=O)c1c(NC(=S)NC(=O)c2ccccc2)sc(C)c1C	-73
COc1ccc(-c2nnc(-c3nc(NCc4ccccc4)c4ccccc4n3)o2)cc1	i
C[C@H](CO)N1C[C@H](C)[C@H](CN(C)C(=O)Nc2cccc3ccccc23)Oc2ncccc2C1=O	-118.7
CCN1c2cc(C)ccc2-n2cccc2C12CCN(C(=O)Nc1cccc(OC)c1)CC2	i
COCCC(=O)c1ccc2c(c1)C(c1ncn[nH]1)CN2C(=O)c1ccccc1 (stereo not drawn)	i
COc1ccc2c(c1)c1c(n2Cc2ccccc2)CCCC1	i
CC(C)(C)CC(C)(C)NC(=O)C(Sc1ccccc1N)c1ccccc1 (stereo not drawn)	-88.3
CCc1cc(C(=O)NC(C)CN2CCCCCC2)cs1 (stereo not drawn)	i
O=C(Nc1ccc(NS(=O)(=O)c2ccc(Oc3ccccc3)cc2)cc1)c1ccccc1	i
COC(=O)c1c(NCC(C)C)c2cc(F)ccc2[nH]c1=O	i
Cc1nnc(-c2ccccc2-c2cccc3ccnn23)s1	i
O=C1c2cccc(O)c2C(=O)c2c(O)cccc21	i
CN(C)CCNC(=O)CC1CC2(CCN(S(=O)(=O)C3CC3)CC2)c2ccccc21 (stereo not drawn)	i
O=C(Cc1cccs1)N1CCC2(CC1)Nc1cccnc1NC2=NC1CCCC1	i
Cc1nc(-c2ccccc2F)sc1C(=O)NCc1nc(Cc2ccccc2)no1	i
Cc1cc(C)n(CCCn2ccnc2-c2nc[nH]c2C)n1	i
Cc1nc(-c2ccccc2)sc1CCNS(=O)(=O)c1ccc(Cl)s1	i
CCN1c2cc(C)ccc2-n2cccc2C12CCN(C(=O)Nc1ccccc1)CC2	i
CCOC(=O)[C@H](CCc1ccccc1)N[C@H]1CCCN2CCC[C@H](C(=O)O)N2C1=O	i
CSCc1noc(CN2CCCC(O)(CO)CC2)n1 (stereo not drawn)	i
SMILES	Tg IFNy HTS
Cc1nccn1-c1ccccc1CNC(=O)c1cnn2ccn(C)c12	i
COc1ccc(OC)c(CNC(=O)c2nc(Nc3cccc(C)c3)c3ccccc3n2)c1	-74.1
CCOc1cccc(C2c3[nH]c4ccccc4c3CCN2C(=O)C2CCC2)c1 (stereo not drawn)	i
C=CCN(Cc1ccc(F)cc1)C(=O)Cn1nc(C)c(C)c1C	i
CN(C)C(=O)[C@]12CCO[C@@H]1CCN(Cc1nccs1)C2	i
CN1CC2(CCCN(C(=O)c3ncccc3O)C2)OC1=O (stereo not drawn)	i
COc1ccc(C2(NC(=O)CCn3ncc4ccccc43)CCCCC2)cc1	i
CCCN1C(=O)CCc2cc(NC(=O)c3ccc(CC)cc3)ccc21	i
O=c1c2ccccc2n(Cc2ccc(F)cc2)c2ccccc12	-81
OC(c1ccccc1)(c1ccccc1)C1CCN(C(=S)Nc2ccc(Cl)cc2)CC1	i
CCC(NC(=O)CC(=O)Nc1ccc(C)c(Cl)c1)c1nc(C)no1 (stereo not drawn)	i
COc1cccc(C(=O)Nc2ccc(-c3nc(Cn4cccn4)c(C)o3)cc2)c1	-98.9
O=C(Cn1ncc2c(N3CCCCCC3)ncnc21)Nc1ccc(OC(F)(F)F)cc1	-98
CC(=O)C(C)(C)OC(=O)NCCc1ccc(Cl)cc1	-76
Cc1cc(C)cc(NC(=O)CN2C(=O)CCc3cc(Br)ccc32)c1	i
C#C[C@]1(OC(C)=O)CC[C@H]2[C@@H]3CCC4=C[C@@H](OC(C)=O)CC[C@@H]4[C@H]3CC[C@@]21C	i
CC(O)c1cccc(-c2cc(NC3CCNCC3)nc3[nH]ccc23)n1 (stereo not drawn)	-92.6
C[C@]12CC[C@H](O)CC1=CCC1C2CC[C@]2(C)C(n3cnc4ccccc43)=CCC12 (stereo partly drawn)	i
COc1ccc(Nc2nccc(NCCO)n2)cc1	i
CCS(=O)(=O)N1CCc2ncnc(-c3ccsc3)c2CC1	i
COc1cccc(OC)c1C(=O)NCCc1sc(-c2cccc(F)c2)nc1C	i
Cc1ccc(CN(Cc2ccc3c(c2)OCO3)Cc2cnc(C)[nH]2)cc1	i
CCOC(=O)c1nc(N2CCN(c3cc(Cl)ccc3C)CC2)c2ccccc2n1	i
CS(=O)(=O)N1CCC(NC(=O)c2onc3ccccc23)CC1	i
O=C1SCCc2c1n(Cc1ccccc1)c1ccccc21	i
SMILES	Tg IFNy HTS
Cn1ccnc1SCCNC(=O)c1cccc(Cn2cccn2)c1	i
O=C(c1cccnc1Oc1ccccc1)N1CCN(C2c3ccccc3-c3ccccc32)CC1	i
CC(Cc1cccs1)NC(=O)CSCc1ccco1 (stereo not drawn)	i
CCOc1cccc(C2c3[nH]c4ccccc4c3CCN2C(=O)c2cccc(OC)c2)c1 (stereo not drawn)	-103
CNC(=O)C1(Cc2ccccc2-c2cncnc2)CCCN(CC(C)c2ccccc2)C1 (stereo not drawn)	i
Cc1ccc(Nc2nc(C(=O)N(C)Cc3ccccc3)nc3ccccc23)cc1	-77.2
Cc1cccc(CN2CCCC3(CCN(S(=O)(=O)c4ccc(F)cc4)C3)C2)n1 (stereo not drawn)	i
CN(C)C(C(=O)NCc1ccccc1N1CCCC1)c1ccc(Cl)cc1 (stereo not drawn)	i
Cc1ccc(-c2nnc(-c3nc(NCc4ccco4)c4ccccc4n3)o2)cc1	i
Cc1noc([C@H]2C[C@@H]3OCC[C@@H]3N(C(=O)c3ccoc3C)C2)n1	i
Cc1ccc(NC(=O)Cn2ncc3c(N4CCCCCC4)ncnc32)cc1F	-101
Cc1ccc2c(c1C)-n1cccc1C1(CCN(C(=O)CC3CCCCC3)CC1)N2	i
CC1CCN(S(=O)(=O)c2ccc3c(c2)CCC(=O)N3CC(=O)N(Cc2ccccc2)C(C)C)CC1	-81
O=C(NCc1ccccc1)c1nc2c(s1)CCN(C(=O)c1ccncc1)CC2	-74
COc1ccc2c(OCc3nnc4ccc(-c5ccccc5)nn34)ccnc2c1	i
Cc1ccc(C(=O)N2CCC3(CC2)CC(CC(=O)NCC(C)C)c2ccccc2O3)o1 (stereo not drawn)	i
CNC(=O)c1ccc(CNC(=O)Cc2c(C)[nH]c3c(C)ccc(C)c23)o1	i
C#C[C@]1(OC(C)=O)CCC2C3CCC4=CC(=O)CC[C@@H]4C3CC[C@@]21C (stereo partly drawn)	-82.5!
COc1ccc(C2=NC3(CCN(C(C)=O)CC3)NC(c3ccccc3O)C2)cc1 (stereo not drawn)	i
O=c1[nH]ccc2c1c(=O)[nH]c1ccccc12	-99.9
O=C(NC1CCN(c2cnccn2)CC1)c1ccccc1C1CCNC1 (stereo not drawn)	i
Cc1oc(C2CCN(S(=O)(=O)c3ccc(Cl)cc3)CC2)nc1C(=O)N1CCCC1	i
Cc1ccc(CNC(=O)c2nc(Nc3ccc(F)cc3)c3ccccc3n2)cc1	i
Cc1nc(-c2nc(C(=O)NCC3CCCO3)c3ccccn23)cn1C(C)C (stereo not drawn)	i
Cc1cccc(OCC(=O)N2CCC3(CC2)Nc2ccc(Cl)cc2-n2cccc23)c1	-107.5
O=C(CSc1n[nH]c(=O)n1-c1ccccc1C(F)(F)F)c1ccc(F)cc1	i

Compound activity (PubChem BioAssay)
